Here are results for twelve molecules from PubChem BioAssay (EPA / NIEHS).

Inconclusive results are not listed. Calls of active or inactive are those of the source. Rule for the calls: active = hit-call score of the fitted dose curve at least 0.9, where 1 is the maximum; inconclusive = response in the unintended direction; inactive = score below 0.9.

Assay [1] concerns frog Estrogen Receptor (ESR1), gene 398734. Kind of assay: ATG_frER1_XSP1: Attagene TRANS-FACTORIAL Multi-Species (XSP1) HepG2 Assay for frog Estrogen Receptor (ESR1) (AID 2283777). Summed up:
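Read-out: fluorescent reporter mRNA via RT-PCR, HpaI digestion and capillary electrophoresis, after 24 h chemical exposure of transiently transfected human HepG2 cells expressing exogenous NR-Gal4 chimeras. DMSO served as baseline for positive-direction fitting.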

For assay [2], the system named is zebrafish Estrogen Receptor (ESR2A), gene 317734. The assay can be described thus: ATG_zfER2a_XSP1: Attagene TRANS-FACTORIAL Multi-Species (XSP1) HepG2 Assay for zebrafish Estrogen Receptor (ESR2A) (AID 2283778). Summed up:
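HepG2 cells transiently transfected with multiplexed GAL4-UAS reporter units and chimeric NR-GAL4 receptors; 24 h compound exposure with 3 nM 6-alpha-fluorotestosterone present. Reporter mRNA quantified by RT-PCR and capillary electrophoresis, gain-of-signal fitted relative to DMSO.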

Assay [3] addresses chicken Estrogen Receptor (ESR1), ESR1 (gene 396099) (UniProt P06212). The assay can be described thus: ATG_chERa_XSP1: Attagene TRANS-FACTORIAL Multi-Species (XSP1) HepG2 Assay for chicken Estrogen Receptor (ESR1) (AID 2283779). Summed up:
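HepG2 cells transiently transfected with multiplexed GAL4-UAS reporter units expressing chimeric NR-Gal4 proteins; 3 nM 6-alpha-fluorotestosterone present. Reporter mRNA measured 24 h after dosing by RT-PCR, FAM labelling, HpaI digest and capillary electrophoresis; gain of signal versus DMSO.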

Assay [4] has as its target Estrogen receptor (Homo sapiens) (UniProt P03372). The assay can be described thus: ATG_hERa_XSP1: Attagene TRANS-FACTORIAL Multi-Species (XSP1) HepG2 Assay for human Estrogen Receptor (ESR1) (AID 2283780). Summed up: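 HepG2 cells transiently transfected with GAL4-UAS reporter units and chimeric NR-Gal4 constructs; 24 h after dosing, reporter mRNA quantified by RT-PCR and capillary electrophoresis. Medium contained 3 nM 6-alpha-fluorotestosterone; activity fitted as gain-of-signal versus DMSO.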

Assay [5] deals with turtle Estrogen Receptor (ESR1), gene 101933533. The assay can be described thus: ATG_trERa_XSP1: Attagene TRANS-FACTORIAL Multi-Species (XSP1) HepG2 Assay for turtle Estrogen Receptor (ESR1) (AID 2283781). Summed up: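 HepG2 cells transiently transfected with GAL4-UAS reporter units and chimeric NR-Gal4 constructs, dosed for 24 h with 3 nM 6-alpha-fluorotestosterone present. Reporter mRNA was quantified by RT-PCR, fluorescent labelling and capillary electrophoresis, with gain of signal fitted relative to DMSO.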

Assay [6] addresses Estrogen receptor beta (Homo sapiens) (UniProt Q92731). Kind of assay: ATG_hERb_XSP1: Attagene TRANS-FACTORIAL Multi-Species (XSP1) HepG2 Assay for human Estrogen Receptor (ESR2) (AID 2283788). Summed up: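 Read-out: reporter mRNA induction by RT-PCR, HpaI digestion and capillary electrophoresis fluorescence, fitted in positive direction relative to DMSO baseline. Human liver HepG2 cells expressing ERβ-Gal4 fusion, dosed 24 h, medium containing 3 nM 6-alpha-fluorotestosterone.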

Assay [7] deals with GAL4 Transcription Factor (Internal Marker), GAL4 (gene 855828) (UniProt P04386). Kind of assay: ATG_GAL4_XSP1: Attagene TRANS-FACTORIAL Multi-Species (XSP1) HepG2 Assay for GAL4 Transcription Factor (Internal Marker) (AID 2283789). Summed up: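 HepG2 cells transiently transfected with multiplexed GAL4-UAS reporter units were exposed for 24 h with 3 nM 6-alpha-fluorotestosterone present. Reporter mRNA was quantified by RT-PCR, FAM labelling, HpaI digestion and capillary electrophoresis; background-control readout, gain-of-signal versus DMSO.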
Sequence of GAL4 Transcription Factor (Internal Marker), GAL4 (gene 855828) (P04386 whole entry, looked up, the tested form may be a part): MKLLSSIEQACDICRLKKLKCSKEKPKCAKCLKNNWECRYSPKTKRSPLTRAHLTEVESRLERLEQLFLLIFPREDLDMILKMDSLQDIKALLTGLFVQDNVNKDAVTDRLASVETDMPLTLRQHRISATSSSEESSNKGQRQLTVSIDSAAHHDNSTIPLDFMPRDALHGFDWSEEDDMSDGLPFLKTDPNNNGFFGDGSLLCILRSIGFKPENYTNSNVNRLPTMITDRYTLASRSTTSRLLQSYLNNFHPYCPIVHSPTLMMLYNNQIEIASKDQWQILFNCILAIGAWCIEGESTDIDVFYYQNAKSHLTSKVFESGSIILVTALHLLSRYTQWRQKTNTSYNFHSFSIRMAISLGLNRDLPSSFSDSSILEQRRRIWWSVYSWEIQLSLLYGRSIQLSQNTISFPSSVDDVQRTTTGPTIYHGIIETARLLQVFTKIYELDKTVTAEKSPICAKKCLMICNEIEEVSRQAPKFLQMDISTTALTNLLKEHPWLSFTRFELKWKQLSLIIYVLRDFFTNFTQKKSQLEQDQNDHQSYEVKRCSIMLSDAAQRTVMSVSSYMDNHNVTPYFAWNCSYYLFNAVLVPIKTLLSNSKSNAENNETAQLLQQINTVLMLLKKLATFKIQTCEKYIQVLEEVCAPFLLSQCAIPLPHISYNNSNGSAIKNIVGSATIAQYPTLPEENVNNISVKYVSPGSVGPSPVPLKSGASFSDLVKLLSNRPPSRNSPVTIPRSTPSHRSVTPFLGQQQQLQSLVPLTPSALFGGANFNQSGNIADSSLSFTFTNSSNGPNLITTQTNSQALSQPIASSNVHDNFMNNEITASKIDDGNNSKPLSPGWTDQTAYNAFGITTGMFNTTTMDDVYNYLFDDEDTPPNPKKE

Assay [8] is described as follows: ATG_M_06_XSP1: Attagene TRANS-FACTORIAL Multi-Species (XSP1) HepG2 Assay for M06 Transcription Factor (Internal Marker) (AID 2283790). Summed up: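 Transfected HepG2 multi-reporter system treated 24 h in the presence of 3 nM 6-alpha-fluorotestosterone. The M06 internal marker transcript was quantified by RT-PCR with capillary electrophoresis as a background control, and gain of signal was scored versus DMSO.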

Assay [9] is described as follows: ATG_M_61_XSP1: Attagene TRANS-FACTORIAL Multi-Species (XSP1) HepG2 Assay for M61 Transcription Factor (Internal Marker) (AID 2283797). The method in brief: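 HepG2 cells transiently transfected with multiplexed GAL4-driven reporter units, dosed 24 h with 3 nM 6-alpha-fluorotestosterone present. Reporter mRNA quantified by RT-PCR, 6-FAM labelling, HpaI digestion and capillary electrophoresis; internal-marker background control, gain of signal versus DMSO.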

Assay [10] is described as follows: ATG_M_32_XSP1: Attagene TRANS-FACTORIAL Multi-Species (XSP1) HepG2 Assay for M32 Transcription Factor (Internal Marker) (AID 2283799). Summed up: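 HepG2 cells transiently transfected with multi-species TRANS reporter units, dosed 24 h with 3 nM 6-alpha-fluorotestosterone present. Internal-marker reporter mRNA quantified by RT-PCR and capillary electrophoresis; positive-direction fit versus DMSO.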

Assay [11] has as its target Peroxisome proliferator-activated receptor gamma (Homo sapiens) (UniProt P37231). Kind of assay: ATG_hPPARg_XSP1: Attagene TRANS-FACTORIAL Multi-Species (XSP1) HepG2 Assay for human Peroxisome Proliferator-activated Receptor gamma (PPARg) (AID 2283800). The method in brief: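 HepG2 cells transiently transfected with GAL4-UAS reporter units carrying chimeric NR-Gal4 proteins; 3 nM 6-alpha-fluorotestosterone present. After 24 h dosing, reporter mRNA quantified by RT-PCR and capillary electrophoresis; gain of signal relative to DMSO.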

For assay [12], the system named is zebrafish Peroxisome Proliferator-activated Receptor gamma (PPARg), gene 557037. Kind of assay: ATG_zfPPARg_XSP1: Attagene TRANS-FACTORIAL Multi-Species (XSP1) HepG2 Assay for zebrafish Peroxisome Proliferator-activated Receptor gamma (PPARg) (AID 2283801). Summed up: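 HepG2 cells transiently transfected with GAL4-UAS reporter units including a zebrafish PPARg–GAL4 chimera, dosed 24 h with 3 nM 6-alpha-fluorotestosterone present. Reporter mRNA quantified by RT-PCR, FAM labelling, HpaI digestion and capillary electrophoresis; induction versus DMSO.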

Assay [13] concerns the target mouse Peroxisome Proliferator-activated Receptor gamma (PPARg), Pparg (gene 19016) (UniProt P37238). The assay can be described thus: ATG_mPPARg_XSP1: Attagene TRANS-FACTORIAL Multi-Species (XSP1) HepG2 Assay for mouse Peroxisome Proliferator-activated Receptor gamma (PPARg) (AID 2283802). Summed up: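 HepG2 cells transiently transfected with GAL4-UAS reporter units driven by mouse PPARg–GAL4 chimera; 3 nM 6-alpha-fluorotestosterone present. After 24 h dosing, reporter mRNA quantified by RT-PCR, fluorescent labelling and capillary electrophoresis; gain of signal versus DMSO.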

In assay [14] the target is Nuclear receptor subfamily 1 group I member 2 (Mus musculus) (UniProt O54915). The assay can be described thus: ATG_mPXR_XSP1: Attagene TRANS-FACTORIAL Multi-Species (XSP1) HepG2 Assay for mouse Pregnane X Receptor (PXR) (AID 2283803). Summed up:
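Transiently transfected HepG2 cells expressing a receptor-Gal4 chimera drive a GAL4-UAS reporter; 3 nM 6-alpha-fluorotestosterone included. Reporter mRNA read 24 h post-dose by RT-PCR and capillary electrophoresis; gain of signal relative to DMSO.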

The nature of assay [15]: ACEA_AR_agonist_AUC_viability: ACEA Biosciences xCELLigence Real-Time Cell Analysis on Androgen Receptor Agonism for Viability (AID 2283775).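 For AC50: viability read 80 hours after compound addition.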 Summed up: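 Read-out is area under the impedance curve at 80 h post-dose in 22Rv1 cells, with DMSO as baseline and signal loss taken as reduced viability. Compounds ran in duplicate from 100 uM final.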
Assay [16] can be described thus: ACEA_AR_antagonist_AUC_viability: ACEA Biosciences xCELLigence Real-Time Cell Analysis on Androgen Receptor Antagonism for Viability (AID 2283776).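 Note: 22Rv1 human prostate cancer cells growing on impedance electrode plates; area under impedance growth curve at 80 h after dosing as viability; hits lower the growth signal relative to DMSO meaning cytotoxicity.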 Summed up: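 Viability endpoint from label-free cell-index monitoring: 22Rv1 cultures treated with an eight-point 1:4 dilution series starting at 100 uM final, AUC at 80 h fitted against DMSO.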
Assay [17] can be described thus: ACEA_ER_AUC_viability: ACEA Biosciences xCELLigence Real-Time Cell Analysis on Estrogen Receptor Agonism for Viability (AID 2283782).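 Note: continuous compound exposure with impedance area under curve over 80 h; hit means loss of impedance signal meaning reduced cell growth or viability.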 Summed up:
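T-47D human breast cells in phenol red-free RPMI1640 with 10% charcoal-stripped FBS were dosed with an 8-point 1:4 dilution series from 100 uM top final concentration, in duplicate. Impedance-based growth was followed for 80 h; AUC analysed versus DMSO.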

A short description of assay [18]: STM_H9_NormalizedViability: Cytotoxicity Assessment at 120 hours in the Stemina devTOX quickPredict H9 human embryonic stem cell (hESC)-based Assay (AID 2283784). Summed up: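 Undifferentiated H9 hESCs kept pluripotent were exposed to compound, with media and chemical replaced every 24h. CellTiter-Fluor protease-substrate fluorescence was background-corrected and normalized per plate to the 0.1% DMSO vehicle; signal loss indicates reduced viability.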

Assay [19] has as its target AR (gene 367) (UniProt P10275). The assay can be described thus: ACEA_AR_agonist_80hr: ACEA Biosciences xCELLigence Real-Time Cell Analysis on Androgen Receptor Agonism for Proliferation (AID 2283783).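 Note: hits increase impedance growth signal above DMSO baseline.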 Summed up:
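22Rv1 human prostate cancer cells were seeded after preconditioning in assay medium and monitored overnight, then dosed in an eight-point 1:4 dilution series from 100 uM (≤0.5% DMSO). Impedance-based growth was read at 80 h, gain-of-signal versus DMSO.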

For assay [20], the target named is AR (gene 367) (UniProt P10275). The assay can be described thus: ACEA_AR_antagonist_80hr: ACEA Biosciences xCELLigence Real-Time Cell Analysis on Androgen Receptor Antagonism for Proliferation (AID 2283787).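 Note: hits lower the impedance growth signal relative to DMSO.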 Summed up: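 Impedance readout (RT-CES), 80 h post-dose; loss-of-signal vs DMSO baseline. 22Rv1 cells in assay medium. Compounds: 8-pt 1:4 series, max 100 uM final, up to 0.5% DMSO; n = 2.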
Sequence of AR (gene 367) (P10275 whole entry, looked up): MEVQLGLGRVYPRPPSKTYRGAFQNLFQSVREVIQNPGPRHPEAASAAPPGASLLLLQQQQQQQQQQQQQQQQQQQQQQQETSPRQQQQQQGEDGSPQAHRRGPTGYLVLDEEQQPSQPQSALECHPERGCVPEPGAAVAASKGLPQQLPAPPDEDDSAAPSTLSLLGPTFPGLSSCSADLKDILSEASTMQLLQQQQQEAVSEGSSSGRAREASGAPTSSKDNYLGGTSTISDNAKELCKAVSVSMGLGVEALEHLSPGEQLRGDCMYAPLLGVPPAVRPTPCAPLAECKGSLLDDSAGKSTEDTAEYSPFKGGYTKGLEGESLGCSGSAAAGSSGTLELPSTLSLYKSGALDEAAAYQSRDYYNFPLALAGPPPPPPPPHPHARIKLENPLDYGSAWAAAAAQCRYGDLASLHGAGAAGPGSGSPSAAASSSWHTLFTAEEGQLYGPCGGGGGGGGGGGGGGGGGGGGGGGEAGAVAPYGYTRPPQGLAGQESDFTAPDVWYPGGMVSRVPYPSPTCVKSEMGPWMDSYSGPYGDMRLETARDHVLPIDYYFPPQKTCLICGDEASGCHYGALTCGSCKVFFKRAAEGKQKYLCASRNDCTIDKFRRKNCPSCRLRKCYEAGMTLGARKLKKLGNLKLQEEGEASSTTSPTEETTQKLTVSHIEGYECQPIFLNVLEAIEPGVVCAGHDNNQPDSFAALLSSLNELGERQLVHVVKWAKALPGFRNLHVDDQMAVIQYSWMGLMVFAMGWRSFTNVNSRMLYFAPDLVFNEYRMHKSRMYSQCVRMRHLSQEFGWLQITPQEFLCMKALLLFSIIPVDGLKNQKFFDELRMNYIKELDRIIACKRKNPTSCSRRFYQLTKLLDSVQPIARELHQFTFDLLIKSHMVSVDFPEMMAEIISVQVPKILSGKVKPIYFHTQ

Sequence of Estrogen receptor beta (Homo sapiens) (Q92731 whole entry, looked up, the tested form may be a part): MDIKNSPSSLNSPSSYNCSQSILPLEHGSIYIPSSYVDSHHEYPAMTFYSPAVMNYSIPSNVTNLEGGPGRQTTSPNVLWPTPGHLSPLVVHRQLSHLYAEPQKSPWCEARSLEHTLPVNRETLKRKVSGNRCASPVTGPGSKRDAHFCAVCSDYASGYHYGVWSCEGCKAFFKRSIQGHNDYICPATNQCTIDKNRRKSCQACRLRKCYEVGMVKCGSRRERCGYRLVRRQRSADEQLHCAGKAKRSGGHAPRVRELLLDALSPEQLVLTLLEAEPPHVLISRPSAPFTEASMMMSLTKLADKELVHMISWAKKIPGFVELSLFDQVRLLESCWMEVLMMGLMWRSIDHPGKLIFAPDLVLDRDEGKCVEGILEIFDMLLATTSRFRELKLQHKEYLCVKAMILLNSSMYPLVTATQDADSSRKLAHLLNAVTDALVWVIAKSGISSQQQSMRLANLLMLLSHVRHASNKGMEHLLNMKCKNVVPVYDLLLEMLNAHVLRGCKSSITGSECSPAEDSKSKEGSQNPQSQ
Sequence of Estrogen receptor (Homo sapiens) (P03372 whole entry, looked up, the tested form may be a part): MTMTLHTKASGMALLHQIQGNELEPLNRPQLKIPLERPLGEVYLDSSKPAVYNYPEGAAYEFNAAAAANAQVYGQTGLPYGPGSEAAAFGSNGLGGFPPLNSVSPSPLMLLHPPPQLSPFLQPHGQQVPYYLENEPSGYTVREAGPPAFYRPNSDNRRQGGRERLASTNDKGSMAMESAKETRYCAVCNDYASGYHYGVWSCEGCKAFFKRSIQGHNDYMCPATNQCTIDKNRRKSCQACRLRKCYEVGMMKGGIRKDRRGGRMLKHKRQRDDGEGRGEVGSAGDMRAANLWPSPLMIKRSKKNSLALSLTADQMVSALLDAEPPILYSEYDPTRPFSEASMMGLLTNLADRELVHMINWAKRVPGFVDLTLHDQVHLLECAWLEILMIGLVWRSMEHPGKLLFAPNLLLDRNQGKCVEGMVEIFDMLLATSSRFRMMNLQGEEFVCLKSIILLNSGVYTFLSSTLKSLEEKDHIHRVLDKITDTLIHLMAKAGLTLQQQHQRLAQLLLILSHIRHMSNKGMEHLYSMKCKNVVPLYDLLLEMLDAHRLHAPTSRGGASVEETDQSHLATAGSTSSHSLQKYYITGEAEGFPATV
Sequence of Nuclear receptor subfamily 1 group I member 2 (Mus musculus) (O54915 whole entry, looked up, the tested form may be a part): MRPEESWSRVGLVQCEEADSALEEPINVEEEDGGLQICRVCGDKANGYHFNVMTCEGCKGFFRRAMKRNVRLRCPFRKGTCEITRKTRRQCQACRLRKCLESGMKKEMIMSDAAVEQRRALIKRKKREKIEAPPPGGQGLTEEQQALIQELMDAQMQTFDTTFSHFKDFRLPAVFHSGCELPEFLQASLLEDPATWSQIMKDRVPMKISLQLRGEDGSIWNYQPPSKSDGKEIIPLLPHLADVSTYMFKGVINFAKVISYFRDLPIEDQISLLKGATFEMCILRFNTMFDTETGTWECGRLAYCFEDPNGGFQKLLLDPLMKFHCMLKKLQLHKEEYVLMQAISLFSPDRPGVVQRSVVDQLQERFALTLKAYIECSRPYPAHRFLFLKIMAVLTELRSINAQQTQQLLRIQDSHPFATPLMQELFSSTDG
Sequence of mouse Peroxisome Proliferator-activated Receptor gamma (PPARg), Pparg (gene 19016) (P37238 whole entry, looked up, the tested form may be a part): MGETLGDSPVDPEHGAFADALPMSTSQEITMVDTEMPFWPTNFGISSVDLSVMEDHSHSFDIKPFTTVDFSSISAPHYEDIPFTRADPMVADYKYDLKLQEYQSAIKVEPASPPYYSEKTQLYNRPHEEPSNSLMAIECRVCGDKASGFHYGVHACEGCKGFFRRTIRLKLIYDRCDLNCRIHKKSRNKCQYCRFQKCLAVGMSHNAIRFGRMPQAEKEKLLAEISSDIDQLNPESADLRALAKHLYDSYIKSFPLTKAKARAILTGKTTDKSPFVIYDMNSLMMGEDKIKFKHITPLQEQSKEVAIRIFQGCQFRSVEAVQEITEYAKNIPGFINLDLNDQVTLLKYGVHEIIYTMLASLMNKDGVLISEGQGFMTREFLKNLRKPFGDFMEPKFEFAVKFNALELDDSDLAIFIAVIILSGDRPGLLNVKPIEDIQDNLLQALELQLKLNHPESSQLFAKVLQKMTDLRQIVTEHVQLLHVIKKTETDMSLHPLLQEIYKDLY
Sequence of Peroxisome proliferator-activated receptor gamma (Homo sapiens) (P37231 whole entry, looked up, the tested form may be a part): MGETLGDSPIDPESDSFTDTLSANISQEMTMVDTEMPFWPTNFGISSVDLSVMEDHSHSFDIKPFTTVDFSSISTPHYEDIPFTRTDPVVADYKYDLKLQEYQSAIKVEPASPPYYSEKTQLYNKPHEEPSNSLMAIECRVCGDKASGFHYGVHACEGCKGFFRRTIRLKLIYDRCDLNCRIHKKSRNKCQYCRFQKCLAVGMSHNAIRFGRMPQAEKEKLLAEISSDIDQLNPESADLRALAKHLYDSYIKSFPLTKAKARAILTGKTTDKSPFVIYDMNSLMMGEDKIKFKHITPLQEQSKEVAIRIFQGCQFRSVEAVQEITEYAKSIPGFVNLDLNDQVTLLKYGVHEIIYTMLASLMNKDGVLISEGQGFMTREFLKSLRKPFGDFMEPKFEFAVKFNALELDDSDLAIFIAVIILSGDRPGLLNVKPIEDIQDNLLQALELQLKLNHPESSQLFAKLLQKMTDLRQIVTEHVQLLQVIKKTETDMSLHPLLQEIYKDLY
Sequence of chicken Estrogen Receptor (ESR1), ESR1 (gene 396099) (P06212 whole entry, looked up, the tested form may be a part): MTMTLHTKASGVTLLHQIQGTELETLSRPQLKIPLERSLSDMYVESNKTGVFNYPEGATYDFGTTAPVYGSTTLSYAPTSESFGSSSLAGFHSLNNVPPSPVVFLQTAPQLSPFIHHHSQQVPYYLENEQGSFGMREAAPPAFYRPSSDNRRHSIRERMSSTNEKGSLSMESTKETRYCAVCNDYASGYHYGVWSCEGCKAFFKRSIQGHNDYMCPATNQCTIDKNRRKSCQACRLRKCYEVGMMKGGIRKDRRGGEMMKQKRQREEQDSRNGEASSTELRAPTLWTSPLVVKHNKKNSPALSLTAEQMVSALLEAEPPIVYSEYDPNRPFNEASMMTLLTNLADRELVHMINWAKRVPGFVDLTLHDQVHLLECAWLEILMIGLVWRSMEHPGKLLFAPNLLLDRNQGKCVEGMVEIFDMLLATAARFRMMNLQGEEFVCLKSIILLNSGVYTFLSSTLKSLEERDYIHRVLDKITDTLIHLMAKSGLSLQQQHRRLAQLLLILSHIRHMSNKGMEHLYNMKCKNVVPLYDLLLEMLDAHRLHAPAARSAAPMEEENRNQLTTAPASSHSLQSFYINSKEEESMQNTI

By AC50 is commonly meant the concentration at which the activity in the assay is half-maximal. For `O=P(OC(CCl)CCl)(OC(CCl)CCl)OC(CCl)CCl`, the AC50 in assay [1] was 3.06 µM (active); in assay [3], 3.85 µM (active); in assay [4], 2.78 µM (active); in [5] it was 5.66 µM (active); in assay [6], 26 µM (active); in assay [12], 78.6 µM (active). Also, the AC50 in assay [13] is 25.8 µM (active); in [14], 0.447 µM (active). Also, the molecule was classed as inactive in assay [2], in assay [7], in [8], in assay [9], in assay [10] and in assay [11].

Take `O=c1[nH]c2ccc(S(=O)CCN3CCC(Cc4ccc(F)cc4)CC3)cc2o1` (stereo not drawn): the molecule was classed as inactive in [15], in assay [16], in assay [17] and in assay [18].

On to `Clc1nc(Cl)c(Cl)c(Cl)c1Cl`, for which the molecule was classed as inactive in assay [15]. Moreover, the AC50 was 50 µM (active) in assay [16] and 92 µM (active) in assay [17].

`COc1cccc(-c2ccc(/C=C\CN3CCCCCC3)cc2Cl)c1`: the AC50 is 62.7 µM (active) in assay [15], 45.2 µM (active) in assay [16], 56.3 µM (active) in [17] and 1.1 µM (active) in assay [18].

In the case of `O=C(CCCCCCCCc1cccnc1)N1CCC(C=C(c2ccccc2)c2ccccc2)CC1`, the AC50 is 11.4 µM (active) in assay [15], 12.1 µM (active) in assay [16] and 7.53 µM (active) with AR (gene 367) [20]. Also, in the assay with AR (gene 367) [19], the outcome was inactive.

`CC(C)c1cccc(C(C)C)c1N1C(=O)c2ccc(O)cc2C1=O`: the AC50 in assay [15] is 19.4 µM (active); in [16] it was 17.6 µM (active); in [17], 80.3 µM (active); in [18], 20.6 µM (active).

As for `On1ccccc1=S`, the AC50 in assay [15] is 9.92 µM (active); in assay [16] it was 50 µM (active); in [17] it was 88.8 µM (active); in [18], 8.35 µM (active).

Take `Cc1ccc(N)cc1O`: the figures for the AC50 (in assay [15]; in assay [16]; in the assay with AR (gene 367) [20]) were 89.7 µM (active), 87.4 µM (active) and 74.4 µM (active), respectively. The molecule was called inactive (in assay [17]; with AR (gene 367) [19]).

As for `Cn1c(=O)c2c(ncn2C)n(C)c1=O`, the outcome in assay [15], in assay [16], in [17] and in assay [18] was inactive.

As to `CCOCCO`, the outcome in assay [15], in [16] and in assay [17] was inactive.

Consider `Oc1ccc2c(c1)-c1ccccc1C2`, for which the AC50 is 50 µM (active) in [15], 41.8 µM (active) in [16], 79.2 µM (active) in assay [17] and 50 µM (active) in the assay with AR (gene 367) [20]. For the same molecule, the result with AR (gene 367) [19] was inactive.

`CCC(C)(C)C(=O)O[C@H]1C[C@@H](C)C=C2C=C[C@H](C)[C@H](CC[C@@H]3C[C@@H](O)CC(=O)O3)[C@H]21`: the results for the half-maximal activity concentration (AC50) in assay [15], in assay [16] and in assay [17] were 29.9 µM (active), 32.1 µM (active) and 30.5 µM (active), respectively. Further, the result in assay [18] was inactive.
